According to PubChem BioAssay (EPA / NIEHS):
Results filed as inconclusive are left out. Active and inactive are the calls of the source. How the source made its calls: active means hit-call score of the fitted dose curve at least 0.9, where 1 is the maximum; inconclusive means response in the unintended direction; inactive means score below 0.9.

What was measured:
[1] = TOX21_p53_BLA_p3_viability: Viability Assessment in the Tox21 HCT-116 p53 Agonism Beta-lactamase Assay, Phase 3 (AID 2283593);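 further: cells exposed to compound for 16 h before reading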
Summary of the method: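 Cellular ATP was quantified by CellTiter-Glo luminescence, read after 30 min at room temperature. Beforehand, HCT116 cells (4000/well) received compound 5 h post-seeding, 217-fold diluted from DMSO, then incubated 16 h at 37C.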

[2] = molecular target: Cellular tumor antigen p53 (Homo sapiens) (UniProt P04637); test: TOX21_p53_BLA_p5_ratio: Tox21 HCT-116 p53 Agonism Beta-lactamase Assay, Ratio, Phase 5 (AID 2283599)
Chain of Cellular tumor antigen p53 (Homo sapiens) (P04637 whole entry, looked up): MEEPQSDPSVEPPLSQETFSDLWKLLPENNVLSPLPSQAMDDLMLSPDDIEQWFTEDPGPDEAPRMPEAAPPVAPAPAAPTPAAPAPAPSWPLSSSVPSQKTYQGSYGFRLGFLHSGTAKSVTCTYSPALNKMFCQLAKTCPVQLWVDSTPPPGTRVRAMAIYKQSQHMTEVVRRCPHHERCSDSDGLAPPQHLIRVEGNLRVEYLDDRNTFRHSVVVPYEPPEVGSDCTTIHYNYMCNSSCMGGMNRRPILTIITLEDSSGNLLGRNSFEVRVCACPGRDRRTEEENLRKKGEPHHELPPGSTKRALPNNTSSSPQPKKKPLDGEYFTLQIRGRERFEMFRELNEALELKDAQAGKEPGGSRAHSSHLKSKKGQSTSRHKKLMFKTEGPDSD
Summary of the method: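 Beta-lactamase reporter ratio (blue 460 nm over green 530 nm, 405 nm excitation) after 2 h CCF4-AM loading, in HCT-116 cells exposed 16 h at 37 C to compounds pinned at 217-fold dilution. Increases relative to DMSO baseline scored.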

[3] = TOX21_p53_BLA_p5_viability: Viability Assessment in the Tox21 HCT-116 p53 Agonism Beta-lactamase Assay, Phase 5 (AID 2283600)
Summary of the method: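 Compounds, pinned from DMSO at 217-fold dilution, were left on the cells for 16 h. The viability endpoint was ATP content measured by CellTiter-Glo luminescence, where falling signal reflects cytotoxicity.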

[4] = molecular target: Cellular tumor antigen p53 (Homo sapiens) (UniProt P04637); test: TOX21_p53_BLA_p4_ratio: Tox21 HCT-116 p53 Agonism Beta-lactamase Assay, Ratio, Phase 4 (AID 2283601)
Summary of the method: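 Signal is the blue/green (460nm/530nm) ratio of cleaved versus uncleaved CCF4-AM substrate, read after 2 h substrate loading. Cells were HCT116 carrying the p53-responsive beta-lactamase reporter, dosed 16 h at 37C, 5% CO2; CellTiter-Glo measured in parallel.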

[5] = Tanguay_ZF_120hpf_YSE_legacy: (Legacy) Oregon State University Tanguay Lab 120 Hour Post-fertilization zebrafish Assay for Yolk Sac Edema (AID 2283634)
Summary of the method: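 Binary brightfield scoring of yolk sac edema at 120 hpf; DMSO baseline, gain-of-signal fitting. Dechorionated 5D larvae, one per well, static exposure 6–120 hpf, 28C, 0.64% DMSO. Dead embryos not scored.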

[6] = Tanguay_ZF_120hpf_EYE_legacy: (Legacy) Oregon State University Tanguay Lab 120 Hour Post-fertilization zebrafish Assay for Eye Malformation (AID 2283636)
Summary of the method: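 Read-out is binary presence or absence of eye malformation, scored by brightfield microscopy at 120 hpf. Single larvae were exposed from 6 hpf in embryo medium containing 0.64% DMSO, with DMSO as baseline.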

[7] = Tanguay_ZF_120hpf_SNOU_legacy: (Legacy) Oregon State University Tanguay Lab 120 Hour Post-fertilization zebrafish Assay for Snout Malformation (AID 2283637)
Summary of the method: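 Snout malformation read as a yes/no call on brightfield images of 120 hpf larvae (Tropical 5D strain). Static exposure began at 6 hpf on dechorionated embryos in 0.64% DMSO, with gain of signal analysed versus DMSO controls.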

[8] = Tanguay_ZF_120hpf_JAW_legacy: (Legacy) Oregon State University Tanguay Lab 120 Hour Post-fertilization zebrafish Assay for Jaw Malformation (AID 2283638)
Summary of the method: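 Binary jaw-malformation calls at 120 hpf by brightfield imaging; DMSO (0.64% v/v) = baseline. Embryos: 5D wild-type, pronase-dechorionated, one per well from 6 hpf, static exposure, 28C, sealed, dark.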

[9] = Tanguay_ZF_120hpf_PE_legacy: (Legacy) Oregon State University Tanguay Lab 120 Hour Post-fertilization zebrafish Assay for Pericardial Edema (AID 2283640)
Summary of the method: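 Static waterborne exposure, 5D wild-type embryos, 28C, to 120 hpf; final DMSO 0.64% (vol/vol). Binary PE call at 120 hpf by brightfield; fitted upward vs DMSO baseline. 5uM trimethyltin chloride as positive control.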

[10] = Tanguay_ZF_120hpf_BRAI_legacy: (Legacy) Oregon State University Tanguay Lab 120 Hour Post-fertilization zebrafish Assay for Brain Malformation (AID 2283641)
Summary of the method: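 Read-out: binary brain morphology call at 120 hpf (brightfield), fitted in gain-of-signal direction vs DMSO. Wild-type Tropical 5D embryos, static exposure, 28C, 0.64% DMSO final; 5uM trimethyltin chloride as positive control.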

[11] = Tanguay_ZF_120hpf_PFIN_legacy: (Legacy) Oregon State University Tanguay Lab 120 Hour Post-fertilization zebrafish Assay for Pectoral Fin Malformation (AID 2283648);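 further: each larva judged yes or no for fin defect by brightfield with dead larvae skipped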
Summary of the method: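 5D WT zebrafish; pronase dechorionation 4 hpf; 1 embryo/well at 6 hpf; static exposure to 120 hpf, 28C, sealed, foil-covered; final DMSO 0.64% v/v; 5 uM trimethyltin chloride positive control; fin defect scored yes/no.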

[12] = Tanguay_ZF_120hpf_PIG_legacy: (Legacy) Oregon State University Tanguay Lab 120 Hour Post-fertilization zebrafish Assay for Pigmentation Malformation (AID 2283650);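 further: dechorionated Tropical 5D zebrafish embryos exposed singly from 6 to 120 hpf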
Summary of the method: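 Pronase dechorionation at 4 hpf; embryos plated at 6 hpf, one per well; static exposure, sealed and foil-covered, 28C, to 120 hpf; pigmentation read by brightfield, binary; DMSO 0.64% baseline, 5uM trimethyltin chloride positive control.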

[13] = Tanguay_ZF_120hpf_CIRC_legacy: (Legacy) Oregon State University Tanguay Lab 120 Hour Post-fertilization zebrafish Assay for Circulatory Malformation (AID 2283651)
Summary of the method: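 Read-out: presence or absence of circulatory malformation at 120 hpf, scored by brightfield microscopy, fitted in the gain-of-signal direction against DMSO baseline. Wild-type 5D larvae were exposed from 6 hpf after enzymatic chorion removal.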

[14] = Tanguay_ZF_120hpf_AXIS_legacy: (Legacy) Oregon State University Tanguay Lab 120 Hour Post-fertilization zebrafish Assay for Body Axis Malformation (AID 2283635)
Summary of the method: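 Embryos: 5D wild-type, pronase-dechorionated 4 hpf; static exposure 6–120 hpf, 28C, sealed, dark, 1 embryo/well, 0.64% DMSO. 120 hpf axis malformation scored present/absent; dead embryos excluded. Analysed as gain of signal vs DMSO.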

[15] = Tanguay_ZF_120hpf_OTIC_legacy: (Legacy) Oregon State University Tanguay Lab 120 Hour Post-fertilization zebrafish Assay for Otic Vesicle Malformation (AID 2283639)
Summary of the method: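 Embryos from 5D wild-type adults exposed in plates; DMSO 0.64% v/v final. Sealed, light-protected, 28C, static to 120 hpf. Otic vesicle malformation recorded as binary endpoint; gain-of-signal fitted vs DMSO.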

[16] = Tanguay_ZF_120hpf_CFIN_legacy: (Legacy) Oregon State University Tanguay Lab 120 Hour Post-fertilization zebrafish Assay for Caudal Fin Malformation (AID 2283649)
Summary of the method: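 Dechorionated 5D wild-type zebrafish, static exposure 6–120 hpf, 28C, sealed and dark, 0.64% v/v DMSO final. Binary fin-malformation call at 120 hpf, brightfield; gain of signal vs DMSO baseline.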

[17] = molecular target: Cellular tumor antigen p53 (Homo sapiens) (UniProt P04637); test: TOX21_p53_BLA_p3_ratio: Tox21 HCT-116 p53 Agonism Beta-lactamase Assay, Ratio, Phase 3 (AID 2283596)
Summary of the method: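 HCT116 p53-bla cells (4000/well) given compound in DMSO (217-fold dilution) after 5 h, incubated 16 h at 37C. CCF4-AM substrate 2 h at room temperature; 460/530 nm emission ratio, gain fitted against DMSO.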

[18] = TOX21_p53_BLA_p4_viability: Viability Assessment in the Tox21 HCT-116 p53 Agonism Beta-lactamase Assay, Phase 4 (AID 2283597);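 further: hits lower the luminescence signal meaning cytotoxicity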
Summary of the method: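 We seeded HCT116 p53 reporter cells at 4000/well and waited 5 h. We then added compounds in DMSO at a 217-fold dilution and incubated for 16 h. Viability was read as CellTiter-Glo luminescence after 30 min at RT.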

[19] = Tanguay_ZF_120hpf_MORT_legacy: (Legacy) Oregon State University Tanguay Lab 120 Hour Post-fertilization zebrafish Assay for Mortality (AID 2283633)
Summary of the method: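 Brightfield scoring of embryo death (binary) at 24 and 120 hpf; static exposure 6–120 hpf, 28C, sealed and foil-covered. Pronase-dechorionated 5D wild-type larvae, single embryo per well. DMSO 0.64% v/v; trimethyltin chloride 5uM positive control.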

Measured: outcome

CCCCCCOC(=O)c1ccccc1C(=O)OCCCCCC
not listed: [14] | [15] | [16] | [17] | [18] | [19]
inactive: all other assays above

CCSC(=O)N(CC)C1CCCCC1
inactive: [5] | [14] | [7] | [8] | [15] | [10] | [11] | [16] | [12] | [13]

C1CC2OC2CC1C1CO1 (stereo unspecified)
not listed: [1] | [2] | [5] | [9] | [10] | [14]
inactive: all other assays above
